Bioassay records deposited in PubChem by National Center for Advancing Translational Sciences (NCATS).
TDP1 inh – blocks human tyrosyl-DNA phosphodiesterase 1; AID 485290; Potency, µM (top dose mostly 130 µM), inactives show at the highest dose activity change, negative = inhibition, most hits filed as inhibitors; Q9NUW8; recombinant TDP1, AlphaScreen DNA substrate cleavage; 350,000 tested, 0.28% active; note: potency is the fitted concentration of half-maximal effect; nearly all actives have a fitted effect of over 40% in size
Target sequence (Q9NUW8 whole entry, looked up): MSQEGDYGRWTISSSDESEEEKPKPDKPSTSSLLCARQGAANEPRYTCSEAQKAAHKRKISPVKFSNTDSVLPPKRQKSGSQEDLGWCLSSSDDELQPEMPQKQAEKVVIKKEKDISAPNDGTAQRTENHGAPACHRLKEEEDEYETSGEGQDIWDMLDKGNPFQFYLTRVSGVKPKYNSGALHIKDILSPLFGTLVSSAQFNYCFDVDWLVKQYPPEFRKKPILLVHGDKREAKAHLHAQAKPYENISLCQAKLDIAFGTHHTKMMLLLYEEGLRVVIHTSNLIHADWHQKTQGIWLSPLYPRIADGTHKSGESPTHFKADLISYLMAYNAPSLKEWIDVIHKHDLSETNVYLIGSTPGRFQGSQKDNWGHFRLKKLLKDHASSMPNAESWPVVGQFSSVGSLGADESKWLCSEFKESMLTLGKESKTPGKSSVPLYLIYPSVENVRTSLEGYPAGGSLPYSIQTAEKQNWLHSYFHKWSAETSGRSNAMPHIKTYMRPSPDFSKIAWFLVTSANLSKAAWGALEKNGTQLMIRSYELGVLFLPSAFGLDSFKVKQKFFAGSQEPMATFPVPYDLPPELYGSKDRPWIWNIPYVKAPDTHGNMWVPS
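Steps: enzyme plus compound, 15 min RT; add biotin/phosphotyrosine-FITC oligonucleotide (15 nM final), react 5 min; add donor/acceptor beads (10 ug/ml final), 10 min; read AlphaScreen. Tdp1 at 1 nM final.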
TDP1 cell noCPT – qHTS for Inhibitors of human tyrosyl-DNA phosphodiesterase 1 (TDP1): qHTS in cells in absence of CPT; DT40 Tdp1-/- hTDP1 cells, no CPT, ATP luminescence, 48 h; 420,000 tested, 15% active; Potency, µM (highest dose often 46.2 µM), inactives show top-dose activity change, negative = growth inhibition, most hits filed as inhibitors; note: potency is the fitted concentration of half-maximal effect; nearly all actives have a fitted effect of over 55% in size
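Readout: luminescence from CellTiter-Glo after 30 min in the dark at RT. Cells: DT40 Tdp1-/- with stable hTDP1, 400/well. Exposure: compounds alone, ≥48 hr, 37 °C.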
IL-1B inflam inh – blocks inflammasome-driven IL-1 beta release | THP-1 LPS/ATP IL-1B secretion, AlphaLISA, 16 h; hits give low values | activity change, % at 57.5 µM | 360,000 tested, 4.7% active; in the data active = activity change below about -50%; inconclusive = mostly about -30% to -49%
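Secreted IL-1B measured by AlphaLISA bead assay after 16 h compound exposure of THP-1 cells; compounds (final up to 57.5 uM) added 1 h before LPS (250 ng/mL) and ATP (1.25 mM) stimulation; lower signal means less secretion.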
DT40 TDP1 CPT – DT40-hTDP1 cell growth loss with CPT. chicken DT40 Tdp1-/-;hTDP1 cells + 20 nM CPT, ATP luminescence, 48 h. Potency, µM (doses to about 46.2 µM), for the others: at the highest dose activity change, negative = growth inhibition, hits mostly inhibitors. 420,000 tested, 12% active; note: potency is the fitted concentration of half-maximal effect; nearly all actives have a fitted effect of over 55% in size
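Chicken DT40 Tdp1-/- cells stably complemented with human TDP1 were seeded at 400 cells/well in medium containing 20 nM camptothecin, exposed to pin-transferred compounds, and grown at 37 °C for at least 48 hr. Viability was read as ATP luminescence.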
Giardia killer – Giardia lamblia killing. Giardia lamblia trophozoite viability. activity change, % at 7.66 µM, hits read low. 340,000 tested, 0.15% active; in the data active = activity change below about -80%; inconclusive = between about -30% and that limit;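 note: parasites exposed to compound for two days anaerobically before the ATP read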
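Trophozoite viability was measured as ATP-dependent luminescence, read 15-30 min after reagent addition. Before that, parasites at 100 cells/well were exposed to compounds for 48 h, anaerobically, at 37 deg C.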
ELG1 DNA repair – blocks ELG1-dependent DNA repair in HEK293T cells; HEK293T ELG1-luciferase reporter, luminescence, 16 h; DNA damage induced by 5-fluorouridine; Potency, µM (highest dose often 46.1 µM), inactives show at the top dose activity change, negative = inhibition, actives largely listed as inhibitors; 330,000 tested, 2.3% active; note: potency is the fitted concentration of half-maximal effect; nearly all actives have a fitted effect of over 55% in size
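In this reporter screen, reduction of luminescence relative to DMSO vehicle indicated activity. Compounds and 5-fluorouridine were added together to 2,000 cells per well, incubated for 16 hr at 37 °C, then developed with ONE-Glo.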
Starred values were filed as active, the others as inactive; ? = inconclusive; . = not tested or not shown; [ ] = dose if it differs, or a comment. This is a sample that favours compounds with a hit; in the whole collection about 19% have one here. Unless noted, calls come from the whole dose curve; as a rule, active = well fitted curve in the direction sought with a large enough effect; inconclusive = small, poorly fitted or top-dose-only effect, or another doubt; inactive = no such curve, though single readings can be large; an effect the other way counts as inactive or inconclusive. % is set by controls: 0 for no effect and ±100 for the full control effect.

SMILES | TDP1 inh | TDP1 cell noCPT | IL-1B inflam inh | DT40 TDP1 CPT | Giardia killer | ELG1 DNA repair
CCc1cccc(OCC(=O)Nc2cc(S(=O)(=O)N3CCOCC3)ccc2N2CCCC2)c1 | 4% | ? | -23 | ? | -26 | ?
C=Cc1ccc(Cn2c(C(=O)O)c(CNCc3ccc(F)cc3)c3ccc(C)cc32)cc1 | 8% | 23µM* | . | 21µM* | . | .
O=C(Nc1ccc2oc(-c3cccnc3)nc2c1)c1ccc([N+](=O)[O-])o1 | 7% | 8.2µM* | . | 6.5µM* | ? | ?
CSc1nc(Nc2ccc(Cl)cc2)c(C#N)c(=O)[nH]1 | . | 17% | 17 | 1% | -2 | 2%
CC(Sc1nnnn1-c1ccccc1)C(=O)Nc1ccc(N2CCN(C)CC2)cc1 (stereo not given) | 2% | 10µM* | -18 | 13µM* | 8 | 22%
COc1cc(OC)c(NS(=O)(=O)c2ccc3c(c2)NC(=O)CO3)cc1Cl | 4% | ? | 0 | 18µM* | 47 | 0%
Cc1c(O)ccc(C(=O)CN2CCN(c3ccc(F)cc3)CC2)c1O | 1% | 16µM* | 23 | ? | -2 | 0%
Cc1ncc(CO)c(CNc2ccc(Oc3ccccc3)cc2)c1O | . | 6.5µM* | 4 | 13µM* | 4 | ?
COc1ccc(-c2nc3sc(CCNC(=O)Cc4ccccc4)c(C)n3n2)cc1 | -5% | 21µM* | . | 15µM* | . | .
O=C(OCc1ccccc1)N1CCC2CC1c1cc(-c3ccccc3)ccc12 (stereo not given) | . | 23µM* | 2 | ? | -8 | .
Cn1c(N)c(C(=O)COC(=O)c2cc(-c3ccco3)nc3ccccc23)c(=O)n(Cc2ccccc2)c1=O | 0% | . | . | . | . | -23%
CCCCC/C=C\C/C=C\C/C=C\C/C=C\CCCC(=O)C(F)(F)F | -1% | . | . | . | . | .
Cc1ncoc1C(=O)N1CCCC(C(=O)c2ccc(C(F)(F)F)cc2)C1 (stereo not given) | -8% | ? | 13 | 7% | -4 | -1%
COc1ccc(NC(=O)Cn2nc(C)c3c(C)n(-c4ccccc4)nc3c2=O)cc1OC | 0% | -25% | . | -4% | . | .
CCc1ccc(CN2CCc3nc(Nc4ccccc4)ncc3C2)cc1 | 6% | ? | . | ? | . | .
COc1ccc2c(c1)-c1c(ssc1=S)C(C)(C)N2C(=O)CSC1=NCCS1 | 8% | 23µM* | -21 | ? | -4 | ?
COC(=O)c1ccc(C)c(-n2c(=O)n(Cc3ccccc3)c(=O)c3[nH]cnc32)c1 | . | 21µM* | 33 | ? | 12 | -4%
Cc1onc(NC(=O)CSCC(=O)O)c1Br | . | 3% | 4 | -15% | -3 | ?
O=C(NCCc1ccccc1)c1ccc(Cl)c(S(=O)(=O)N2CCCC2)c1 | 4% | ? | 12 | ? | 29 | -10%
CCOC(=O)CC(=O)NC(C)(C)CCCCC(C)(C)NC(=O)CC(=O)OCC | . | -15% | 0 | -5% | 0 | -1%
COc1ccccc1NC(=O)Nc1nc(C(C)(C)C)cs1 | 6% | -23% | -83* | 16µM* | 38 | -6%
CCC1CCCCN1C(=O)COC(=O)COc1ccc(Br)cc1 (stereo not given) | 1% | 10% | 0 | -10% | -27 | 1%
CCN(Cc1ccc(NC(C)=O)cc1)CC1CCCN(CCc2cccc(F)c2)C1 (stereo not given) | . | ? | -6 | -19% | -1 | -9%
COc1ccccc1/C=C/C(=O)NCC(=O)N/N=C/c1cc(Br)ccc1OC | 7% | ? | 103 | ? | 16 | ?
COc1ccc(Cn2c(C(=O)O)c(CNCc3cccs3)c3ccc(C)cc32)cc1 | 6% | 18µM* | . | ? | . | .
SMILES | TDP1 inh | TDP1 cell noCPT | IL-1B inflam inh | DT40 TDP1 CPT | Giardia killer | ELG1 DNA repair
Cc1cc(SCC(=O)N2CCCC2)nc2ccccc12 | 2% | -13% | -26 | 3% | 5 | 8%
COC(=O)c1ccc2c(c1)NC(=O)CS2 | 0% | -19% | 12 | -23% | 25 | 4%
S=c1[nH]c2cc(-c3ccccc3)ccc2o1 | 6% | -13% | 71 | 2% | -4 | ?
C=CCC(CC=C)(CNC(=O)C(=O)Nc1ccc(Br)cc1)c1ccc(OC)c(OC)c1 | 7% | ? | . | -18% | . | .
CCN(CC)S(=O)(=O)c1cccc(-c2nnc(SCCOc3ccc(Cl)cc3)o2)c1 | -3% | ? | -10 | 23µM* | 13 | 21µM*
CCN1CCCc2cc(CN(CCN3CCOCC3)C(=S)Nc3cccc(C)c3)ccc21 | 11% | ? | ? | 16µM* | -9 | -10%
Cc1cccc2sc(N(CCN(C)C)C(=O)C3CCN(S(=O)(=O)c4cccs4)CC3)nc12 | 0% | 18µM* | -61* | ? | 2 | -16%
COc1ccc(C)cc1S(=O)(=O)N1CCN(C/C=C/c2ccccc2)CC1 | 2% | 15µM* | -2 | ? | 2 | -8%
CCCn1c(-c2ccc(F)cc2)nc2c(NCCCN3CCCCC3C)nc(C)nc21 (stereo not given) | -3% | . | . | . | . | .
CCOc1cc(C)c(C(C)C)cc1S(=O)(=O)n1ccnc1CC | 7% | ? | . | ? | . | .
CCN(CC)S(=O)(=O)c1ccc(Cl)c(NC(=O)c2cc(Cl)ccc2Cl)c1 | 0% | ? | -11 | ? | 16 | 0%
N#CCc1ccc(NS(=O)(=O)c2ccc(C3CCCCC3)cc2)cc1 | 0% | 15µM* | 12 | 23µM* | 10 | -1%
O=C(Cn1c2ccccc2c2nc3n(c(=O)c21)CCCS3)Nc1ccccc1 | 5% | ? | ? | 13µM* | 3 | 5.2µM*
Cc1ccc2c(c1)c1c3n2CCN(C=O)C3CCC1 (stereo not given) | . | -5% | -5 | -9% | 5 | 3%
CCOc1ccccc1NC(=O)c1cc(CC(C)C)oc1C | 3% | 23µM* | 22 | 23µM* | 1 | 19%
CC1(N2CCCCC2)C(=O)c2ccccc2C1=O | 3% | -1% | 0 | 5% | 4 | 14%
O=C(NCc1ccc2c(c1)OCO2)C1CCC(=O)N1C1CCCC1 (stereo not given) | 5% | -14% | -5 | 7% | -7 | -1%
